In PubChem BioAssay AID1159580 (chemical genetic matrix, 2015):
Screen size: about 5,500 compounds; about 2,000 (36%) were called active. About 18% were inconclusive and are not listed. Rule as the data show it: active = normalized growth mostly below about 0.91 (no sharp cut-off); inconclusive = no clear call, values can overlap the other calls; inactive = mostly above about 0.92. The list shows a part of the results.

Test: chemical genetic growth profiling, strain panel (AID 1159580);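 also: tested at 20 µM; growth read once vehicle control cultures reached saturation at 30 °C; 1 = growth at the plate median or of vehicle wells; lower values mean less growth of the strain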
Details: S. cerevisiae deletion strains, growth OD
[1] = locus YDL101C, strain DUN1, stronger effect = lower value
[2] = locus YGR078C, strain PAC10, stronger effect = lower value
[3] = locus YHR030C, strain SLT2, stronger effect = lower value
[4] = locus YJR075W, strain HOC1, stronger effect = lower value
[5] = locus YMR263W, strain SAP30, stronger effect = lower value
[6] = locus YMR307W, strain GAS1, stronger effect = lower value
[7] = locus YNL153C, strain GIM3, stronger effect = lower value
[8] = locus YNL322C, strain KRE1, stronger effect = lower value
[9] = locus YPL241C, strain CIN2, stronger effect = lower value
[10] = locus YAL040C, strain CLN3, stronger effect = lower value
[11] = locus YCL061C, strain MRC1 (second series), stronger effect = lower value
[12] = locus YDR363W, strain ESC2, stronger effect = lower value
[13] = locus YER002W, strain NOP16, stronger effect = lower value
[14] = locus YNL175C, strain NOP13, stronger effect = lower value
[15] = locus YNL197C, strain WHI3, stronger effect = lower value
[16] = locus YNL224C, strain SQS1, stronger effect = lower value
[17] = locus YOR083W, strain WHI5 (second series), stronger effect = lower value
[18] = locus YAR019C, strain CDC15, stronger effect = lower value
[19] = locus YBL105C, strain PKC1, stronger effect = lower value
[20] = locus YBR135W, strain CKS1, stronger effect = lower value
[21] = locus YBR136W, strain MEC1, stronger effect = lower value
[22] = locus YBR160W, strain CDC28, stronger effect = lower value
[23] = locus YDL017W, strain CDC7, stronger effect = lower value
[24] = locus YDL028C, strain MPS1, stronger effect = lower value
[25] = locus YDL108W, strain KIN28, stronger effect = lower value
[26] = locus YDL132W, strain cdc53, stronger effect = lower value
[27] = locus YDL214C, strain PRR2, stronger effect = lower value
[28] = locus YDR052C, strain DBF4, stronger effect = lower value
[29] = locus YDR054C, strain cdc34, stronger effect = lower value
[30] = locus YDR226W, strain ADK1, stronger effect = lower value
[31] = locus YDR477W, strain SNF1, stronger effect = lower value
[32] = locus YER123W, strain YCK3, stronger effect = lower value
[33] = locus YER133W, strain GLC7, stronger effect = lower value
[34] = locus YFL009W, strain cdc4, stronger effect = lower value
[35] = locus YFL029C, strain CAK1, stronger effect = lower value
[36] = locus YFR003C, strain YPI1, stronger effect = lower value
[37] = locus YFR019W, strain FAB1, stronger effect = lower value
[38] = locus YFR028C, strain CDC14, stronger effect = lower value
[39] = locus YGR040W, strain KSS1, stronger effect = lower value
[40] = locus YGR052W, strain FMP48, stronger effect = lower value
[41] = locus YGR092W, strain DBF2, stronger effect = lower value
[42] = locus YHR079C, strain IRE1, stronger effect = lower value
[43] = locus YHR082C, strain KSP1, stronger effect = lower value
[44] = locus YHR205W, strain SCH9, stronger effect = lower value
[45] = locus YIL147C, strain SLN1, stronger effect = lower value
[46] = locus YJL095W, strain BCK1, stronger effect = lower value
[47] = locus YJL128C, strain PBS2, stronger effect = lower value
[48] = locus YJL157C, strain FAR1, stronger effect = lower value
[49] = locus YJR016C, strain ILV3, stronger effect = lower value
[50] = locus YJR066W, strain TOR1 (second series), stronger effect = lower value
[51] = locus YJR066W, strain TOR1, stronger effect = lower value
[52] = locus YKL048C, strain ELM1, stronger effect = lower value
[53] = locus YKL067W, strain YNK1, stronger effect = lower value
[54] = locus YKL101W, strain HSL1, stronger effect = lower value
[55] = locus YKL193C, strain SDS22, stronger effect = lower value
[56] = locus YKL203C, strain TOR2, stronger effect = lower value
[57] = locus YLR113W, strain HOG1, stronger effect = lower value
[58] = locus YLR133W, strain CKI1, stronger effect = lower value
[59] = locus YLR403W, strain SFP1, stronger effect = lower value
[60] = locus YML070W, strain DAK1, stronger effect = lower value
[61] = locus YMR001C, strain CDC5, stronger effect = lower value
[62] = locus YMR205C, strain PFK2 (second series), stronger effect = lower value
[63] = locus YMR277W, strain FCP1, stronger effect = lower value
[64] = locus YNL006W, strain LST8, stronger effect = lower value
[65] = locus YNL020C, strain ARK1, stronger effect = lower value
[66] = locus YNL161W, strain CBK1, stronger effect = lower value
[67] = locus YNL183C, strain NPR1, stronger effect = lower value
[68] = locus YNL207W, strain RIO2, stronger effect = lower value
[69] = locus YNL222W, strain SSU72, stronger effect = lower value
[70] = locus YNL307C, strain MCK1 (second series), stronger effect = lower value
[71] = locus YOL078W, strain AVO1, stronger effect = lower value
[72] = locus YOL136C, strain PFK27, stronger effect = lower value
[73] = locus YOR061W, strain CKA2, stronger effect = lower value
[74] = locus YOR119C, strain RIO1, stronger effect = lower value
[75] = locus YOR231W, strain MKK1, stronger effect = lower value
[76] = locus YOR329C, strain SCD5, stronger effect = lower value
[77] = locus YPL031C, strain PHO85, stronger effect = lower value
[78] = locus YPL153C, strain RAD53, stronger effect = lower value
[79] = locus YPL204W, strain HRR25, stronger effect = lower value
[80] = locus YPL209C, strain IPL1, stronger effect = lower value
[81] = locus YPL256C, strain CLN2, stronger effect = lower value
[82] = locus YPR025C, strain CCL1, stronger effect = lower value
[83] = locus YPR106W, strain ISR1, stronger effect = lower value
[84] = locus YPR111W, strain DBF20, stronger effect = lower value
[85] = strain NNK1, stronger effect = lower value
[86] = strain TSCII, stronger effect = lower value

Measured: normalized growth

ON=C(c1cccs1)c1cccs1
inactive: locus YAL013W, strain DEP1, stronger effect = lower value 0.947 | locus YBR229C, strain ROT2, stronger effect = lower value 0.94 | [1] 0.94 | locus YDL134C, strain PPH21, stronger effect = lower value 0.989 | locus YDR150W, strain NUM1, stronger effect = lower value 0.921 | locus YEL061C, strain CIN8, stronger effect = lower value 0.947 | [2] 0.928 | locus YHR087W, strain rtc3, stronger effect = lower value 0.965 | locus YJR043C, strain POL32, stronger effect = lower value 0.944 | [4] 0.927 | locus YLR058C, strain SHM2 (second series), stronger effect = lower value 0.959 | locus YML094W, strain GIM5, stronger effect = lower value 0.903 | locus YMR219W, strain ESC1, stronger effect = lower value 0.963 | [5] 0.957 | locus YNL128W, strain TEP1, stronger effect = lower value 1 | [7] 0.958 | locus YNL298W, strain CLA4 (second series), stronger effect = lower value 0.893 | locus YNR030W, strain Alg12, stronger effect = lower value 0.895 | locus YOL006C, strain TOP1, stronger effect = lower value 0.896 | locus YPL055C, strain LGE1, stronger effect = lower value 0.941 | [9] 0.876
active: [3] 0.383 | locus YLR039C, strain RIC1, stronger effect = lower value 0.62 | locus YLR085C, strain ARP6, stronger effect = lower value 0.673 | locus YLR262C, strain YPT6, stronger effect = lower value 0.657 | [6] 0.657 | [8] 0.924 | locus YPR135W, strain CTF4, stronger effect = lower value 0.637

O=C1NC(=O)C(c2ccccc2[N+](=O)[O-])=C1Nc1ccc(O)c(Cl)c1
inactive: [10] 0.951 | [11] 0.974 | [12] 0.964 | [13] 0.98 | [4] 1 | [5] 0.99 | [6] 1.04 | [7] 0.971 | [14] 0.953 | [15] 0.981 | [16] 0.996 | [17] 0.943 | [9] 0.982

O=C(Nc1ccccc1)Nc1ccc(Cl)cc1[N+](=O)[O-]
active: [3] 0.721 | [81] 0.809
inactive: [18] 0.977 | [19] 0.973 | [20] 0.976 | [21] 0.977 | [22] 0.964 | [23] 0.975 | [24] 0.974 | [1] 0.987 | [25] 0.988 | [26] 0.962 | [27] 0.917 | [28] 0.968 | [29] 0.97 | [30] 0.968 | [31] 0.947 | [32] 0.92 | [33] 0.959 | [34] 0.961 | [35] 0.977 | [36] 0.989 | [37] 0.933 | [38] 0.974 | [39] 0.938 | [40] 1.01 | [41] 0.932 | [42] 0.872 | [43] 0.926 | [44] 0.874 | [45] 0.972 | [46] 0.847 | [47] 0.958 | [48] 0.946 | [49] 0.972 | [50] 0.928 | [51] 0.903 | [52] 0.925 | [53] 0.93 | [54] 0.921 | [55] 0.968 | [56] 0.976 | [57] 0.888 | [58] 0.92 | [59] 0.944 | [60] 0.909 | [61] 0.977 | [62] 0.941 | [63] 0.974 | [64] 0.976 | [65] 0.909 | [66] 0.976 | [67] 0.906 | [68] 0.96 | [69] 0.985 | [70] 0.916 | [71] 0.97 | [72] 0.892 | [73] 0.956 | [74] 1.01 | [75] 0.835 | [76] 0.978 | [77] 0.948 | [78] 0.942 | [79] 0.925 | [80] 0.975 | [82] 0.979 | [83] 0.975 | [84] 0.963 | [85] 0.952 | [86] 0.965

O=[N+]([O-])c1cc(Cl)cc([N+](=O)[O-])c1Nc1ccccc1
active: [3] 0.824
inactive: [18] 0.924 | [19] 0.927 | [20] 0.916 | [21] 0.923 | [22] 0.918 | [23] 0.937 | [24] 0.925 | [1] 0.919 | [25] 0.935 | [26] 0.91 | [27] 0.986 | [28] 0.94 | [29] 0.893 | [30] 0.934 | [31] 0.949 | [32] 0.975 | [33] 0.977 | [34] 0.917 | [35] 0.929 | [36] 0.938 | [37] 0.963 | [38] 0.942 | [39] 0.963 | [40] 1.1 | [41] 0.89 | [42] 0.976 | [43] 0.997 | [44] 0.965 | [45] 0.933 | [46] 0.921 | [47] 0.916 | [48] 0.957 | [49] 0.936 | [50] 0.946 | [51] 0.969 | [52] 0.93 | [53] 0.982 | [54] 0.96 | [55] 0.932 | [56] 0.989 | [57] 0.923 | [58] 0.954 | [59] 0.992 | [60] 0.987 | [61] 0.929 | [62] 0.998 | [63] 0.936 | [64] 0.926 | [65] 0.928 | [66] 0.92 | [67] 0.992 | [68] 0.935 | [69] 0.936 | [70] 0.943 | [71] 0.922 | [72] 0.981 | [73] 0.968 | [74] 1.03 | [75] 0.962 | [76] 0.926 | [77] 0.948 | [78] 0.965 | [79] 0.946 | [80] 0.933 | [81] 0.972 | [82] 0.922 | [83] 0.949 | [84] 0.934 | [85] 0.954 | [86] 0.915

O=C(Nc1ccccc1)c1cc([N+](=O)[O-])ccc1Cl
inactive: [10] 1.07 | [11] 0.989 | [12] 0.967 | [13] 0.972 | [2] 0.974 | locus YGR229C, strain SMI1, stronger effect = lower value 0.996 | [14] 0.996 | [15] 0.969 | [16] 0.976 | [8] 0.999 | [17] 0.958 | [9] 1
